Assay outcomes as filed in PubChem BioAssay.
Shown are actives, neighbours in structure and some others; about 3.6% of the full set was active somewhere.
aSyn rescue: inhibitors of alpha-synuclein toxicity in yeast; 370,000 compounds, 0.14% hits; Yeast expressing alpha-synuclein, growth rescue, BacTiter-Glo, 24 h; Potency, µM (titrated, usually from 46.1 µM), for the others: at the top dose growth rescue (activation), actives largely listed as activators; also: % of control where 0% means no effect; nearly all actives have a fitted effect of over 65% in size
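Readout is rescue of growth in alpha-synuclein-expressing yeast, so inhibitors of toxicity appear as activators. Growth after 24 hr at 30 deg C in galactose medium is quantified by luminescence.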
TDP-43 yeast inh: TDP-43 toxicity inhibition in yeast; TDP-43 expressing yeast growth rescue, BacTiter-Glo, 24 h; Potency, µM (highest dose often 46.1 µM), for inactives: at the top dose growth rescue (activation), hits mostly activators; 410,000 compounds, 1.8% hits; AID 652104; also: % of control where 0% means no effect; nearly all actives have a fitted effect of over 50% in size
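In this qHTS, compounds that restore growth of yeast expressing TDP-43 appear as activators. Cells (OD600=0.02, galactose medium, raffinose-pregrown) are incubated with compound 24 hr at 30 deg C and growth is quantified by BacTiter-Glo.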
ClpP mod: qHTS Assay for Activators of ClpP; Potency, µM (highest dose often 57.5 µM), for the others: at the highest dose activity change, negative = active; AID 651965, 2013; purified B. subtilis ClpP, FRET peptide cleavage, 20 min; ATP-dependent Clp protease proteolytic subunit (Bacillus subtilis (strain 168)), P80244; 340,000 compounds, 1.9% hits; active = well fitted falling curve with a large enough effect; inconclusive = small, poorly fitted or top-dose-only effect; inactive = no such curve, though single readings can be large or run the other way; also: the source files actives as falling curves though it sought activators and does not explain the sign; nearly all actives have a fitted effect of over 65% in size
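ClpP 10 microg/mL final, pH 8 Tris/KCl buffer with BSA, glycerol, Tween-20; compound pinned in; FRET-FV substrate; RT 20 min; Ex320/Em430; ΔFRET vs ADEP 5.8 microM, DMSO, no enzyme.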
Abeta yeast res: compounds reversing amyloid beta toxicity in yeast; yeast expressing A-beta42, growth rescue, OD600, 48 h; response scale: 0% DMSO, 100% iron-clioquinol control; Potency, µM (top dose mostly 46.1 µM), most hits filed as activators; 410,000 compounds, 0.063% hits; also: nearly all actives have a fitted effect of over 55% in size
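Yeast A-beta toxicity model in growth medium with pinned compounds, 48 h at 30 C; growth read as absorbance at 600 nm. Normalized to FeCl3/clioquinol equimolar mix (positive) and DMSO (negative).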
FUS yeast rescue: rescues growth of FUS-expressing yeast. S. cerevisiae FUS-expressing, growth rescue, OD600, 24 h. Potency, µM (titrated, usually from 76.6 µM), most hits filed as activators. 390,000 compounds, 0.24% hits. AID 1347120;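 also: plate controls were DMSO vehicle for no effect and reference control for full effect; nearly all actives have a fitted effect of over 55% in size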
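Steps: raffinose overnight preculture; dilution to OD 0.005 in 2% galactose minimal medium; compound addition (concentration series); 24hr at 30C, 99% humidity; absorbance read at 600 nm.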
Mm-Cpn inhibitor: inhibitors of Methanococcus maripaludis chaperonin TRiC (MmCpn); purified Mm-Cpn ATPase, ADP Transcreener TR-FRET; Potency, µM (series often up to 76.9 µM), for inactives: top-dose activity, negative = inhibition, usual class: inhibitors; 330,000 compounds, 0.031% hits; also: % is scaled to controls: 0 for no effect and ±100 for the full control effect; nearly all actives have a fitted effect of over 80% in size
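Purified archaeal chaperonin (25 nM final) was preincubated with compound for 10 min at 37°C, then ATP (10 uM final) was added for 30 min at 37°C in Tris pH 7.4/KCl/MgCl2/DTT buffer. ADP was quantified by HTRF Transcreener TR-FRET.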
An asterisk follows results filed as active; [ ] = dose if it differs, or a comment. Unless noted, calls follow the shape of the dose curve; as a rule, active = well fitted curve in the direction sought with a large enough effect; inconclusive = small, poorly fitted or top-dose-only effect, or another doubt; inactive = no such curve, though single readings can be large; an effect the other way counts as inactive or inconclusive. Potency is read from the fitted curve at half-maximal effect.

How did O=C(O)c1ccc2c(c1)OCCO2 do in these assays?
aSyn rescue: 10%; TDP-43 yeast inh: 7%; ClpP mod: -1%; Abeta yeast res: inactive; FUS yeast rescue: inactive; Mm-Cpn inhibitor: 1%

Results for COc1ccc(CCCc2nnc(SCC(=O)Nc3ccc(C)cc3)o2)cc1C ?
TDP-43 yeast inh: 0%[9.22 µM]; ClpP mod: 3%; Abeta yeast res: inactive; FUS yeast rescue: inactive

Results for O=C1CSC(c2cn(-c3ccccc3)nc2-c2cc3ccccc3oc2=O)N1Cc1ccco1 (centres undefined) ?
aSyn rescue: -12%; TDP-43 yeast inh: 28%; ClpP mod: 32µM*; Abeta yeast res: inactive; FUS yeast rescue: inconclusive; Mm-Cpn inhibitor: inconclusive

What do the screens show for `COc1ccc(-c2csc(-c3cccnc3)n2)cc1C`?
aSyn rescue: 15%; TDP-43 yeast inh: 16µM*; ClpP mod: -16%; Abeta yeast res: inactive; FUS yeast rescue: inactive; Mm-Cpn inhibitor: -3%[15.4 µM]

What do the screens show for `O=C(NC1CCCCCC1)c1cc2ccccc2oc1=O`?
aSyn rescue: -2%; TDP-43 yeast inh: -9%; Abeta yeast res: inactive; FUS yeast rescue: inactive; Mm-Cpn inhibitor: 2%

How did CC1=C(C(=O)OC2CCCC2)C(c2c(F)cccc2Cl)CC(=O)N1 (centres undefined) do in these assays?
TDP-43 yeast inh: 13%; ClpP mod: 0%; Abeta yeast res: inactive; FUS yeast rescue: inactive

How did CCCN(Cc1cc2cc(C)ccc2[nH]c1=O)C(=O)c1cccc(Cl)c1 do in these assays?
TDP-43 yeast inh: 32%; ClpP mod: -2%; Abeta yeast res: inactive; FUS yeast rescue: inactive

Results for Cn1cccc1C(=O)N1CCN(S(=O)(=O)c2cccs2)CC1 ?
FUS yeast rescue: inactive

Results for COc1ccc2c(c1)c1c(c(=O)n(Cc3ccccc3)c(=O)n1CC(=O)NCc1ccccc1)n2C ?
TDP-43 yeast inh: 10%; ClpP mod: 4%; Abeta yeast res: inactive; FUS yeast rescue: inactive

Results for CCOc1ccc(C(C)C)cc1S(=O)(=O)Nc1cccc(-c2ccc(N3CCOCC3)nn2)c1 ?
TDP-43 yeast inh: -16%; ClpP mod: 1%; Abeta yeast res: inactive; FUS yeast rescue: inactive

How did CCOc1ccc(NC(=O)CSc2nnc(C)n2C2CC2)cc1S(=O)(=O)N1CCCC1 do in these assays?
aSyn rescue: 0%; TDP-43 yeast inh: -10%; ClpP mod: 25µM*; Abeta yeast res: inactive; FUS yeast rescue: inactive; Mm-Cpn inhibitor: 1%

What do the screens show for `COc1ccc2nc(C)cc(C(=O)O)c2c1`?
aSyn rescue: 5%; TDP-43 yeast inh: 5%; ClpP mod: 8.9µM*; Abeta yeast res: inactive; FUS yeast rescue: inactive; Mm-Cpn inhibitor: 0%

What do the screens show for `CC(OC(=O)c1cc(-c2cccnc2)nc2ccccc12)C(=O)Nc1ccc2ccccc2c1` (centres undefined)?
aSyn rescue: 9%; TDP-43 yeast inh: -7%; ClpP mod: -1%; Abeta yeast res: inactive; FUS yeast rescue: 5.6µM*; Mm-Cpn inhibitor: -24%

Results for CCOC(=O)CSc1nc2cc(OCC)ccc2cc1C#N ?
TDP-43 yeast inh: 21%; ClpP mod: 16µM*; Abeta yeast res: inactive; FUS yeast rescue: inactive; Mm-Cpn inhibitor: -4%

Results for CNC(=S)N1N=C(c2ccc(OC)cc2)CC1c1ccc(Cl)cc1Cl (centres undefined) ?
aSyn rescue: 15%; TDP-43 yeast inh: 12%; Abeta yeast res: inactive; FUS yeast rescue: inactive; Mm-Cpn inhibitor: inconclusive

How did c1ccc(-n2nnnc2-c2cnc(-c3cccnc3)nc2-c2cccs2)cc1 do in these assays?
aSyn rescue: 8%; TDP-43 yeast inh: 32µM*; ClpP mod: -17%; Abeta yeast res: inactive; FUS yeast rescue: inconclusive; Mm-Cpn inhibitor: -2%

Results for COc1ccc(/C=C(/C(=O)Nc2ccccc2C(=O)NC(C)C)c2ccccc2)cc1 ?
aSyn rescue: -13%; TDP-43 yeast inh: 20µM*; ClpP mod: -5%; Abeta yeast res: inactive; FUS yeast rescue: inactive; Mm-Cpn inhibitor: 0%

Results for O=C1[C@@H]2CSC(c3ccc(Cl)cc3)N2C(=O)N1c1ccccc1 (some centres undefined) ?
TDP-43 yeast inh: 35µM*; ClpP mod: -1%; Abeta yeast res: inactive; FUS yeast rescue: inactive

Results for COC(=O)[C@]12C[C@H](CC(=O)N3CCC(c4ccccc4)CC3)C(=O)N(Cc3ccccc3)C1=C[C@H](COCc1ccccc1)O[C@@H]2C ?
FUS yeast rescue: 13µM*

Results for CCCCc1c(-c2cccc(F)c2)ncn1CCc1ccccc1OC ?
aSyn rescue: 5%; TDP-43 yeast inh: 0%; ClpP mod: -7%; Abeta yeast res: inactive; FUS yeast rescue: inactive

What do the screens show for `O=C(CNCc1ccccc1)Nc1ccccc1-c1ccccc1`?
aSyn rescue: 0%; TDP-43 yeast inh: -1%; Abeta yeast res: inactive; FUS yeast rescue: inactive; Mm-Cpn inhibitor: 1%

How did Cc1ccc(SCC(=O)Nc2ccc(-c3nc4ccccc4[nH]3)cc2)cc1 do in these assays?
aSyn rescue: -5%; TDP-43 yeast inh: 4%; ClpP mod: 25µM*; Abeta yeast res: inactive; FUS yeast rescue: inactive; Mm-Cpn inhibitor: -2%

What do the screens show for `CCN(Cc1cccc(S(=O)(=O)O)c1)c1ccc(C(=C2C=CC(=[N+](CC)Cc3cccc(S(=O)(=O)O)c3)C=C2)c2ccc(O)cc2S(=O)(=O)O)cc1`?
aSyn rescue: -64%; ClpP mod: -3%

How did COc1ccc(-c2cc(C(F)(F)F)nc(SCC(=O)NCCc3ccc(OC)c(OC)c3)n2)cc1 do in these assays?
TDP-43 yeast inh: 16%; ClpP mod: -8%; Abeta yeast res: inactive; FUS yeast rescue: inactive

How did CC[N+]1(CC(=O)c2ccc(OC)cc2)CCCCC1 do in these assays?
ClpP mod: 1%

Results for CC1Cc2ccccc2N1C(=O)/C=C/c1cccc(F)c1 (centres undefined) ?
aSyn rescue: 6%; TDP-43 yeast inh: 20µM*; Abeta yeast res: inactive; FUS yeast rescue: inactive; Mm-Cpn inhibitor: 2%

How did CC1(C(=O)Nc2ccc3c(c2)OCCO3)CCN1C(=O)C1(c2ccccc2)CC1 (centres undefined) do in these assays?
aSyn rescue: 4%; TDP-43 yeast inh: 13µM*; ClpP mod: 0%; Abeta yeast res: inactive; FUS yeast rescue: inactive
